Bioassay records from PubChem BioAssay.
D2 antag: antagonists of human D2 dopamine receptor; P14416; HEK293 TREx D2 cells, calcium flux, dopamine EC80; inhibition, % at 10 µM; hit rate 2% among 340,000; AID 485344; in the data active = inhibition above about 30%; inactive = below that, where a call was filed; note: 0% is about no effect
Target sequence (P14416 whole entry, looked up): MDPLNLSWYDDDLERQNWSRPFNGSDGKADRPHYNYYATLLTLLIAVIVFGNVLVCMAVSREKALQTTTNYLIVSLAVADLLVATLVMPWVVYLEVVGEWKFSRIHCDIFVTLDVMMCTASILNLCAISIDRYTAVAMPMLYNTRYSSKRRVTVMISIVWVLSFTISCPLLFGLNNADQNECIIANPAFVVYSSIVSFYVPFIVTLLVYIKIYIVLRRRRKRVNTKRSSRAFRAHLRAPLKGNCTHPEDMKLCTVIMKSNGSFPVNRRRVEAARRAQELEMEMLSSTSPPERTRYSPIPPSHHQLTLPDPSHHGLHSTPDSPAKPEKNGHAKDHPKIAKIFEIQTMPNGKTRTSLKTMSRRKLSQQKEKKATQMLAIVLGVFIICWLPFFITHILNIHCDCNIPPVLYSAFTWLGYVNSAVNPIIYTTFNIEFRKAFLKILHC
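Calcium flux kinetic readout in an inducible HEK293 TREx D2 line plated overnight at 30 C. After 180 s compound exposure, an EC80 dopamine challenge follows with another 180 s kinetic read to detect antagonism.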
D2 PAM-1: positively modulates the human D2 dopamine receptor allosterically; P14416; HEK293 T-REx D2, calcium flux, EC20 dopamine potentiation; potentiation, % at 10 µM; hit rate 0.34% among 340,000;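 active = potentiation over 3 SD above the plate norm, cut at about 30% in these data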; note: 0% is about no effect
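Potentiation of an EC20 dopamine calcium response is measured in a force-coupled, tetracycline-inducible Hek293 Trex D2 line. Compound-only kinetic reads over 180 s flag agonists before dopamine addition.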
D2 ag-1: agonists of human D2 dopamine receptor; P14416; HEK293 T-REx D2 cells, calcium flux agonist mode; activation, % at 2 µM; hit rate 0.53% among 340,000;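 active = activation over 3 SD above normal in the single-dose calcium agonist read, cut at about 30% in these data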; note: 0% is about no effect
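Tetracycline-induced HEK293 Trex cells with D2 receptor force-coupled to calcium signaling, plated overnight at 30 C and loaded with no-wash calcium dye. Calcium flux read kinetically for 180 s after compound addition; responses flag agonists.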
D2 ag-2: agonists of human D2 dopamine receptor (beta-arrestin). P14416. DiscoveRx PathHunter D2 beta-arrestin, luminescence, 90 min; 100% = 57 uM dopamine signal. activation, % (no concentration beside the values). hit rate 0.084% among 360,000; in the data active = activation above about 40%; inconclusive = between about 15% and that limit
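Agonist mode: compounds alone added to overnight-plated D2 PathHunter cells for 90 min at 37 C, with 57 uM final dopamine (EC100) defining full response. Beta-arrestin recruitment detected by chemiluminescent reagent, read after 1 h at ambient temperature.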
D2 PAM-2: human D2 receptor positive allosteric modulation | P14416 | DiscoveRx D2 beta-arrestin cells, luminescence, 90 min; 100% = 57 uM dopamine signal | potentiation, % (concentration not given with the values) | hit rate 0.23% among 360,000 | AID 624464; in the data active = potentiation above about 50%; inconclusive = mostly about 30% to 49%
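PathHunter beta-arrestin assay in DiscoveRx D2 cells. Compounds were added with an EC20 of dopamine (50 nM final) for 90 min at 37 deg C. Luminescence was read 1 h after detection reagent, with 57 uM dopamine as the EC100 control.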
An asterisk follows results filed as active; ? = inconclusive; . = not tested or not shown. Rows were chosen to be rich in hits. Some 2.4% of all compounds tested hit in one or more screens of this group.

SMILES	D2 antag	D2 PAM-1	D2 ag-1	D2 ag-2	D2 PAM-2
CCCn1c2ccccc2c2cnn(CC(=O)NCC3CCN(Cc4ccccc4C)CC3)c(=O)c21	.	-19	.	.	.
CN(CCCOc1ccccc1Br)Cc1ccccc1	39*	-22	0	-4	-29
Cc1cc(C(=O)COC(=O)Cn2cnc3c2c(=O)n(C)c(=O)n3C)c(C)n1C	45*	9	0	-1	-9
COc1ccc(S(=O)(=O)NCCc2sc(-c3ccccc3)nc2C)cc1F	.	-9	-2	.	.
O=C(c1ccc2c(c1)OCCO2)C1CCN(C(=O)Nc2ccc(F)cc2)CC1	-8	1	0	2	0
Cc1[nH]c2ccccc2c1C(c1ccncc1)N1CCN(c2ccccn2)CC1 (configuration not stated)	15	-21	35*	0	3
COc1ccc(NC(=O)CCN2C(=O)c3ccncc3C2=O)cc1OC	34*	0	0	-6	-14
Clc1cccc(OCCn2cncn2)c1Cl	.	.	.	0	-5
O=C(O)CCC(=O)Nc1ccc(C(=O)N2CCCCC2)cc1	6	33*	-1	-3	-10
CC1(C)Cc2ccccc2-c2nnc(-c3ccc4ccccc4n3)n21	0	44*	0	1	-5
COc1ccc(NC(=O)CCN2C(=O)c3ccc([N+](=O)[O-])cc3C2=O)c(OC)c1	1	-2	-1	?	56*
O=C(CN1C(=O)C2(SCC(=O)N2c2cccc(F)c2)c2ccccc21)NCCc1ccccc1 (configuration not stated)	.	-6	2	.	.
Cc1ccc([N+](=O)[O-])c(OCCN2CCc3ccccc3C2)c1	88*	-27	17	3	-3
O=C(c1nc2ccccn2c1CNCCCn1ncc2ccccc21)N1CCOCC1	-6	-8	0	-2	-7
CC(C)C[C@H]1C(=O)N2CCC[C@H]2[C@]2(O)O[C@](NC(=O)C3C=C4c5cccc6[nH]c(Br)c(c56)C[C@H]4N(C)C3)(C(C)C)C(=O)N12 (some centres not stated)	.	.	.	52*	?
O=C(NC(CO)C(O)c1ccc([N+](=O)[O-])cc1)C(Cl)Cl (configuration not stated)	52*	-16	2	4	-5
Cc1ccc(S(=O)(=O)N2CCOCC2)cc1NC(=O)CNCc1ccccc1Cl	0	9	39*	8	14
Cc1ccc(CCNC(=O)Cn2ncc3c(=O)oc4ccccc4c32)cc1	.	.	-1	.	.
COc1ccc(C(=O)NC2CCN(S(=O)(=O)c3ccccc3F)CC2)cc1	33*	9	0	-5	-5
N=c1sccn1CC(=O)NCCc1ccc(Cl)cc1Cl	39*	-9	0	-3	-24
O=C(c1ccc(F)cc1)N(NC(=O)C(O)(c1ccccc1)c1ccccc1)c1ccccc1	40*	-7	3	4	0
N#CC1=C(N)OC2=C(CC/C2=C\c2ccc(F)cc2)C1c1ccc(F)cc1 (configuration not stated)	37*	-5	40*	.	.
COc1cc2c(cc1OC)C1=C(C#N)CN(C3CCCCC3)CN1CC2	40*	2	-2	4	-6
C=C(CCO)C1=CCN(S(=O)C(C)(C)C)[C@H]1CCO (some centres not stated)	.	.	.	-5	.
Cc1cc(=O)n(C(C)C(=O)N2CCCc3ccccc32)c2c1c(C)nn2-c1ccccc1 (configuration not stated)	.	17	0	.	.
CCOc1ccc(C(=O)N2CCC(c3ccncc3)CC2)cc1	.	-13	0	.	.
CC1(C(=O)NS(=O)(=O)c2ccc(Cl)s2)CCN1C(=O)CCc1ccccc1 (configuration not stated)	.	.	.	3	-1
CN(C)c1nc(SCC(=O)Nc2ccc(Cl)c(Cl)c2)nc(N2CCOCC2)n1	12	.	-2	3	-7
